The values that follow come from ChEMBL document CHEMBL1961873, “Compounds: GSK PKIS; Assays: Nanosyn kinase panel” (2012).

In assay [1] the target is Serine/threonine-protein kinase MARK2 (Homo sapiens) (UniProt Q7KZI7). The following applies: at 1 µM.
Assay [2] deals with PAS domain-containing serine/threonine-protein kinase (Homo sapiens) (UniProt Q96RG2). The following applies: at 0.1 µM.
The target is the same in assay [3]. To be noted: at 1 µM.
For assay [4], the target named is Phosphorylase b kinase gamma catalytic chain, skeletal muscle/heart isoform (Homo sapiens) (UniProt Q16816). To be noted: at 0.1 µM.
For assay [5] the target is unchanged. To be noted: at 1 µM.
In assay [6] the target is T1, Phosphorylase b kinase gamma catalytic chain, liver/testis isoform (Homo sapiens) (UniProt P15735).
T1 sequence (whole entry): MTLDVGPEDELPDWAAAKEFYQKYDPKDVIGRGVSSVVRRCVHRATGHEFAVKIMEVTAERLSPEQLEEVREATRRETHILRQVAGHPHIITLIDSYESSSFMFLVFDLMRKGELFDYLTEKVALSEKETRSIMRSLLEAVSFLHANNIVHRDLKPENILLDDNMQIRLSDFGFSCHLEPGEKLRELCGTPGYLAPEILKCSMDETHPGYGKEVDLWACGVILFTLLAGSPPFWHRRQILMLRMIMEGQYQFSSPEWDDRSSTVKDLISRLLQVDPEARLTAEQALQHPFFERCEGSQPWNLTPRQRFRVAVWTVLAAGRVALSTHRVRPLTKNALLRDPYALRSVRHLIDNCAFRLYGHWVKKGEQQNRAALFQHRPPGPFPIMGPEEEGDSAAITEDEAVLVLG
To be noted: at 0.1 µM.

In assay [7] the target is T1, Phosphorylase b kinase gamma catalytic chain, liver/testis isoform (Homo sapiens). The following applies: at 1 µM.
The target of assay [8] is Serine/threonine-protein kinase pim-1 (Homo sapiens) (UniProt P11309). To be noted: at 0.1 µM.
For assay [9] the target is unchanged. The following applies: at 1 µM.
The target of assay [10] is Serine/threonine-protein kinase pim-2 (Homo sapiens) (UniProt Q9P1W9). To be noted: at 0.1 µM.
Assay [11] has the same target. To be noted: at 1 µM.
Assay [12] addresses Serine/threonine-protein kinase pim-3 (Homo sapiens) (UniProt Q86V86). The following applies: at 0.1 µM.
The target is the same in assay [13]. The following applies: at 1 µM.
The target of assay [14] is T2, MAP kinase-activated protein kinase 5 (Homo sapiens) (UniProt Q8IW41).
T2 sequence (whole entry): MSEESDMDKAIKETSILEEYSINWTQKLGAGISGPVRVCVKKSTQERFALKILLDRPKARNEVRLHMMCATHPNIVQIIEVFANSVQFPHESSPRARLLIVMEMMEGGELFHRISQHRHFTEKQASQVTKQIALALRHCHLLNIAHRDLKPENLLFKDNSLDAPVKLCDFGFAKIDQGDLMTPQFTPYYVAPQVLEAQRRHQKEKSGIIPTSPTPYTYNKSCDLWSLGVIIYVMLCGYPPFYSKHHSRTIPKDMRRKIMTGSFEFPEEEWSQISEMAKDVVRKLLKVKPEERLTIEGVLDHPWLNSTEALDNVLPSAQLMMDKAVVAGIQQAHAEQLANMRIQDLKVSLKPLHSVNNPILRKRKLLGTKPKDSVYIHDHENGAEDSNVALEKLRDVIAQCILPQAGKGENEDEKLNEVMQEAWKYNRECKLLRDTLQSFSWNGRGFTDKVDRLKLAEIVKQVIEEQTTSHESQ
The following applies: at 0.1 µM.

For assay [15], the target named is T2, MAP kinase-activated protein kinase 5 (Homo sapiens). The following applies: at 1 µM.
Assay [16] has as its target Serine/threonine-protein kinase SIK1 (Homo sapiens) (UniProt P57059). To be noted: at 0.1 µM.
The target is the same in assay [17]. To be noted: at 1 µM.
In assay [18] the target is Serine/threonine-protein kinase SIK2 (Homo sapiens) (UniProt Q9H0K1). To be noted: at 0.1 µM.
Assay [19] has the same target. To be noted: at 1 µM.
Assay [20] deals with T3, Serine/threonine-protein kinase TBK1 (Homo sapiens) (UniProt Q9UHD2).
T3 sequence (whole entry): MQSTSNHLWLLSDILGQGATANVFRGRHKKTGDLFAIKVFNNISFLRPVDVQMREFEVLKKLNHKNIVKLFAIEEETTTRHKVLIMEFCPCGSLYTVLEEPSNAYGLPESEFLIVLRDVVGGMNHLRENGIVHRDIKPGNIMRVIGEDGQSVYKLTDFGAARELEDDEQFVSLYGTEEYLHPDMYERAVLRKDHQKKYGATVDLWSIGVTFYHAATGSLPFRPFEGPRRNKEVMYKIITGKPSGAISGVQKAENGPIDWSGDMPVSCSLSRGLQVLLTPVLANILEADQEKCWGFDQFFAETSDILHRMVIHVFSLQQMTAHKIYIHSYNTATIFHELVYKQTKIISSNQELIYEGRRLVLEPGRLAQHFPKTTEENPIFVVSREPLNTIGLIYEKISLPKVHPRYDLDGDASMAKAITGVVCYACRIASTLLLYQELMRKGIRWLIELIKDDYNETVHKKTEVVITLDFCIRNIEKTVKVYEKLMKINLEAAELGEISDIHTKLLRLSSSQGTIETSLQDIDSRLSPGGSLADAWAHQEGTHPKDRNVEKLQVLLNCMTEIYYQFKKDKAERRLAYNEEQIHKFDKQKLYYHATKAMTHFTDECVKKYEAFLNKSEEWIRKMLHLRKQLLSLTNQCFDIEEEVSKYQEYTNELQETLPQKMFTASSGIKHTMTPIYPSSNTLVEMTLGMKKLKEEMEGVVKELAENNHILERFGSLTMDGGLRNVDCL
The following applies: at 0.1 µM.

Sequence of PAS domain-containing serine/threonine-protein kinase (Homo sapiens) (Q96RG2 whole entry, the tested form may be a part): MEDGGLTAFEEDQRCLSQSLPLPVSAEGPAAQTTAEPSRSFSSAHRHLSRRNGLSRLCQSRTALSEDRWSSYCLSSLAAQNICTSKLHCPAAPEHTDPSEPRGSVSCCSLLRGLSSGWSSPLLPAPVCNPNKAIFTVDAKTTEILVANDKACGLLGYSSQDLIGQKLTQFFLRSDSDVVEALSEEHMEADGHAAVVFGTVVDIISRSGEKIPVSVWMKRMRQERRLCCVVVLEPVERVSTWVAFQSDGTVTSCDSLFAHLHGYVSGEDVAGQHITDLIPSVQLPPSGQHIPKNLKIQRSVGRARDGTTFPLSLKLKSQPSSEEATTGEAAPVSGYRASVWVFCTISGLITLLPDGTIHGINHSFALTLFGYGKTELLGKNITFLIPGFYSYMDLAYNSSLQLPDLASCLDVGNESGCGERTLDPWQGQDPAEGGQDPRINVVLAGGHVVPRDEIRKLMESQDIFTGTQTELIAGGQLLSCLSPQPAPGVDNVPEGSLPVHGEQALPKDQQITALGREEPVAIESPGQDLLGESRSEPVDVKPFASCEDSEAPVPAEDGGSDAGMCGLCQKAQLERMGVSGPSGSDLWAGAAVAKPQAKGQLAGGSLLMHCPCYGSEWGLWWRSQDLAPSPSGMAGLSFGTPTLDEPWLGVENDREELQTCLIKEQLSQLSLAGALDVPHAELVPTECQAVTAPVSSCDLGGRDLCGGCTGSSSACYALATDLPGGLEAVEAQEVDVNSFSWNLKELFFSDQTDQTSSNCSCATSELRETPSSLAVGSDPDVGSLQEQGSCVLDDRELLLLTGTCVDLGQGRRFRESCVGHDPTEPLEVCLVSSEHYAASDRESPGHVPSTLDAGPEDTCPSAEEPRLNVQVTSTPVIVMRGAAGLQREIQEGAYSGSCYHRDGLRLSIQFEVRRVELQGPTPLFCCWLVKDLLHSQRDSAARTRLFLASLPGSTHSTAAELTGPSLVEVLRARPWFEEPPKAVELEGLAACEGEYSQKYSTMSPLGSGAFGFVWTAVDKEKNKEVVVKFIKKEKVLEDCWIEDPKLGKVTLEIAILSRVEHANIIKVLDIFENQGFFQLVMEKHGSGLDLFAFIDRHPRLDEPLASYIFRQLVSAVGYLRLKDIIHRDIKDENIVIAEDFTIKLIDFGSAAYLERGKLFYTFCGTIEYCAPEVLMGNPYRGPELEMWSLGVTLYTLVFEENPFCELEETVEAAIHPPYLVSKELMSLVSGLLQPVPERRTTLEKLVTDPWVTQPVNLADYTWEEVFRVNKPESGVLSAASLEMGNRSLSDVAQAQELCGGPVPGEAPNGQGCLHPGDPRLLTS
Sequence of Serine/threonine-protein kinase pim-2 (Homo sapiens) (Q9P1W9 whole entry, looked up): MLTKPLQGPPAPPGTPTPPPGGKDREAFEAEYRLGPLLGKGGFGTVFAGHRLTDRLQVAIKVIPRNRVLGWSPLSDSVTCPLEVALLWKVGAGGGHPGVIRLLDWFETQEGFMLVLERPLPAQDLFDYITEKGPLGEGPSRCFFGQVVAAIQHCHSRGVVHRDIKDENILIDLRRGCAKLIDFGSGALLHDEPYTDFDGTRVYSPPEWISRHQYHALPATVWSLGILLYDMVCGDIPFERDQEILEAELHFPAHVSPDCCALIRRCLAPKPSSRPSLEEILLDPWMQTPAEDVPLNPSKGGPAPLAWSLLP
Sequence of Phosphorylase b kinase gamma catalytic chain, skeletal muscle/heart isoform (Homo sapiens) (Q16816 whole entry, looked up, canonical isoform): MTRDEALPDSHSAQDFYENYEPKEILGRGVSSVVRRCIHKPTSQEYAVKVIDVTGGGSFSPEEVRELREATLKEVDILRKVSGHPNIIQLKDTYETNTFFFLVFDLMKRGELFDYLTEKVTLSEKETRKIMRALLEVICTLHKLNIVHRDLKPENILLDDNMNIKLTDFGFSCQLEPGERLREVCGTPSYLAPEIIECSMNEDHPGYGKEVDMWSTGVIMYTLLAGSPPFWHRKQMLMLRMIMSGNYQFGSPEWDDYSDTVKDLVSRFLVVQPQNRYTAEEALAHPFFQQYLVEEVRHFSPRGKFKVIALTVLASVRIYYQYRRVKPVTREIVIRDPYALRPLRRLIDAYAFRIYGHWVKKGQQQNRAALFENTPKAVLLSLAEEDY
Sequence of Serine/threonine-protein kinase MARK2 (Homo sapiens) (Q7KZI7 whole entry, the tested form may be a part): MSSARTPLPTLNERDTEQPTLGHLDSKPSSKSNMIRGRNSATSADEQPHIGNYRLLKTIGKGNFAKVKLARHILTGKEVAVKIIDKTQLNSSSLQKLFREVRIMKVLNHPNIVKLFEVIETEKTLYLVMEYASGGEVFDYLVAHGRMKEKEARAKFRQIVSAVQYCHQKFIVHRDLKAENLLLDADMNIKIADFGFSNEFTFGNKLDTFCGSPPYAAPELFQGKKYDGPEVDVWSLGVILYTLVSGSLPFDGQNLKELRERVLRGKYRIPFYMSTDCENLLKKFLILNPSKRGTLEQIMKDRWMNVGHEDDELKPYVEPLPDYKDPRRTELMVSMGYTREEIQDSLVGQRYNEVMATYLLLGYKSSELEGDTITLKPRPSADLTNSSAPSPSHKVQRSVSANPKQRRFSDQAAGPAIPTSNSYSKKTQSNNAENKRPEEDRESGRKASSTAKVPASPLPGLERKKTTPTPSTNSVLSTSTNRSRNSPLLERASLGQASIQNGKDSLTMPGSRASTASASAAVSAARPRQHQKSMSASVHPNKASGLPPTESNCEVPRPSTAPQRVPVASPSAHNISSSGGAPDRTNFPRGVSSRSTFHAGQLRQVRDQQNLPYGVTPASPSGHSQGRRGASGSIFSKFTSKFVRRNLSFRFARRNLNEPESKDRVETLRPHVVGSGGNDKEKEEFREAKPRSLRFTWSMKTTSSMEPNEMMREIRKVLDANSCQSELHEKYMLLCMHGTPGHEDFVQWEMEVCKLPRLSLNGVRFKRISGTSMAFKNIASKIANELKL
Sequence of Serine/threonine-protein kinase SIK2 (Homo sapiens) (Q9H0K1 whole entry, looked up): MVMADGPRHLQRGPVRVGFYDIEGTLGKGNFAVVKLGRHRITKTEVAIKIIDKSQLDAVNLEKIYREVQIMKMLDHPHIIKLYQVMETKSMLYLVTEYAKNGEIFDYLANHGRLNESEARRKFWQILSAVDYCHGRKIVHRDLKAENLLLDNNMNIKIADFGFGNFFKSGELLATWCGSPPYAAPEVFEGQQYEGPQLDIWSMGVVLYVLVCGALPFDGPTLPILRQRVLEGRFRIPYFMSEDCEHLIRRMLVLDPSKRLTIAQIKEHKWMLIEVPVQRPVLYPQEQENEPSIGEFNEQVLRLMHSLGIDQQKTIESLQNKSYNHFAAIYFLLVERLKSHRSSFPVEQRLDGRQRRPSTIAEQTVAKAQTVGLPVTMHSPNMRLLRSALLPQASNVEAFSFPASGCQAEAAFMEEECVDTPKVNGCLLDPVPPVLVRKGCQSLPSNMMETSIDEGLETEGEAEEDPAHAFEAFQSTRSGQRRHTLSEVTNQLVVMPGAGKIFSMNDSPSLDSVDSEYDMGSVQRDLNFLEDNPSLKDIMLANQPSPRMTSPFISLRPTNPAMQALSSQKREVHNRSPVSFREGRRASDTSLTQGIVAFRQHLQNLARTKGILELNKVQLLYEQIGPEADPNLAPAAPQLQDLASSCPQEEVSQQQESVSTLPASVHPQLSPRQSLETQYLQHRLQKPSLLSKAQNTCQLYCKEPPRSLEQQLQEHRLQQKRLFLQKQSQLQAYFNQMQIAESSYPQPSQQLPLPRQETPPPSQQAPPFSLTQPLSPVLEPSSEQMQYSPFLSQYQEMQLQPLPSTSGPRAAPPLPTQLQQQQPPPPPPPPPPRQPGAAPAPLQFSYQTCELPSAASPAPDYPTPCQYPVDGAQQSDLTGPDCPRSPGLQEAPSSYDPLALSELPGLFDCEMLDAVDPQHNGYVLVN
Sequence of Serine/threonine-protein kinase pim-1 (Homo sapiens) (P11309 whole entry, looked up): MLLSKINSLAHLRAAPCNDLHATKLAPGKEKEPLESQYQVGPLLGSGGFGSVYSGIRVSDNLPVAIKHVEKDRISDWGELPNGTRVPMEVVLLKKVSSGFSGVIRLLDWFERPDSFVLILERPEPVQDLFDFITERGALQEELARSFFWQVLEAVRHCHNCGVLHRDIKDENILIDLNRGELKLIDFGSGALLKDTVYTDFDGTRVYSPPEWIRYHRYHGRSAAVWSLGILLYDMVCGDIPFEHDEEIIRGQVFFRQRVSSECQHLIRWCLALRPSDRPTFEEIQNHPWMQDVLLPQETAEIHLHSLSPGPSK

In general, inhibition refers to the relative decrease from the control value, in per cent. With `Nc1nc(-c2ccccn2)c(-c2ccc3ncccc3n2)s1`, the inhibition in assay [1] is 1.77%; in assay [2] it was -0.2%; in [3], -0.49%; in [4] it was 0.58%; in assay [5], 4.27%; in [6], 4.79%. Moreover, the inhibition in assay [7] was 5.31%; in assay [8], 0.81%; in assay [9] it was 2.21%; in assay [10], -0.67%; in [11], 0.01%; in [12], 0.6%. Further, the inhibition in [13] is 2.63%; in [14], 1.31%; in assay [15], 1.64%; in assay [16] it was 4.91%; in assay [17], 3.52%; in assay [18] it was 4.07%. The inhibition in assay [19] came to 4.74%; in assay [20] it was 2.8%.
With `CS(=O)(=O)CCNCc1ccc(-c2ccc3ncnc(Nc4ccc(OCc5cccc(F)c5)c(C(F)(F)F)c4)c3c2)o1`, the inhibition in [1] is -0.27%; in assay [2] it was -0.62%; in assay [3], 0.4%; in [4], 5.41%; in assay [5], 4.1%; in [6], 4.72%. The inhibition was found to be 4.64% in assay [7]; 1.03% in assay [8]; 1.08% in assay [9]; 0.19% in assay [10]; 0.66% in assay [11]; 0.74% in assay [12]. Also, the inhibition in assay [13] was determined as 0.16%; in assay [14], 1.63%; in assay [15], 2.16%; in assay [16] it was 0.39%; in [17], 9.67%; in [18] it was 2.19%. Besides, the inhibition in assay [19] amounted to 10.8%; in assay [20] it was 1.68%.
`NC(=O)c1cccc(Nc2nccc(Nc3cccc4[nH]ncc34)n2)c1`: the inhibition was 10.3% in [1]; 0.03% in assay [2]; 1.81% in assay [3]; 0.63% in assay [4]; 12.6% in assay [5]; -5.45% in [6]. In addition, the inhibition is -1.62% in [7]; 0.6% in assay [8]; 1.43% in [9]; 0.4% in assay [10]; 1.09% in assay [11]; -0.77% in [12]. Also, the inhibition in assay [13] is 3.49%; in assay [14], -1.41%; in [15], -1%; in [16], 14.8%; in [17], 68.5%; in [18], -4.28%. In addition, the inhibition came to 32.5% in assay [19] and 0.88% in assay [20].
`Fc1cccc(COc2ccc(Nc3ncnc4sc(-c5cccs5)cc34)cc2Cl)c1`: the inhibition in [1] is 4.63%; in [2], 0.96%; in assay [3] it was -0.11%; in assay [4], 2.66%; in assay [5], 6.77%; in assay [6] it was -1.25%. In addition, the inhibition in [7] was -2.01%; in assay [8], 0.38%; in assay [9] it was 1.29%; in [10], 0.52%; in [11], 1.54%; in assay [12], 0.47%. For the same molecule, the inhibition in assay [13] was determined as 1.27%; in assay [14], 0.51%; in [15], 0.8%; in assay [16], 0.72%; in [17], 7.28%; in [18] it was 2.25%. In addition, the inhibition is -2.41% in assay [19] and 0.83% in assay [20].
With `CS(=O)(=O)CCNCc1ccc(-c2ccc3ncnc(Nc4ccc(OCc5ccccc5)c(Cl)c4)c3c2)o1`, the inhibition in assay [1] was 3.76%; in assay [2], 0.71%; in assay [3], 0.11%; in assay [4] it was 1.63%; in assay [5], 6.13%; in assay [6] it was -1.65%. Besides, the inhibition in assay [7] is -2.44%; in [8] it was 0.36%; in [9] it was 1.78%; in [10] it was -0.34%; in assay [11], 0.98%; in assay [12], 0.47%. Further, the inhibition in [13] was 1.74%; in [14], 0.46%; in assay [15], 0.34%; in assay [16] it was 1.53%; in [17], 4.15%; in assay [18] it was -3.07%. Also, the inhibition in assay [19] is -4.01%; in assay [20], 0.47%.
On to `COc1ccc(-c2nn3ncccc3c2-c2ccnc(Nc3ccc(Cl)c(C(F)(F)F)c3)n2)cc1`, for which the inhibition in assay [1] is -0.83%; in assay [2], 0.24%; in [3] it was 2.12%; in assay [4], 3.41%; in [5], 5.53%; in assay [6], 2.13%. Besides, the inhibition stood at 5.41% in assay [7]; 0.1% in [8]; 0.37% in assay [9]; 0.12% in assay [10]; 0.14% in [11]; 1.02% in assay [12]. Further, the inhibition was found to be 2.53% in assay [13]; 1.42% in assay [14]; 1.91% in assay [15]; 2.76% in assay [16]; 5.43% in assay [17]; 5.44% in assay [18]. For the same molecule, the inhibition was 1.72% in assay [19] and 0.22% in assay [20].
